# According to PubChem BioAssay (NCI):
# About 79,000 compounds went through this panel and 15% of them were active in at least one assay; those are over-represented in the sample as a whole. A number with no mark means an inactive call. Active and inactive are the calls of the source. Rule as the data show it: active = growth inhibition above about 70%; inactive = the rest.
# Legend:
# [1] = NCI Yeast Anticancer Drug Screen. Data for the rad50 strain (AID 155);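 also: 0% = growth of vehicle-only cultures of the same strain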; details: S. cerevisiae rad50 strain growth inhibition; at 50.0 µM; active compounds read high
# How it was run: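 DNA repair mutant yeast, compound exposure, growth read-out; inhibition is taken relative to vehicle.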
# [2] = NCI Yeast Anticancer Drug Screen. Data for the mec2-1 strain (AID 157); details: S. cerevisiae mec2-1 strain, at 50.0 µM, active compounds read high
# How it was run: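 Test agents were screened against the mec2-1 yeast strain, with defined DNA repair or cell cycle alteration. Growth was scored as inhibition against vehicle-only controls.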
# [3] = NCI Yeast Anticancer Drug Screen. Data for the sgs1 mgt1 strain (AID 161);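 also: 0% = growth of cultures given vehicle only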; details: S. cerevisiae sgs1 mgt1 strain, at 50.0 µM, active compounds read high
# How it was run: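 Inhibition of yeast growth, normalised to vehicle-treated controls, is reported for a strain bearing genetic alterations in DNA damage repair.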
# [4] = NCI Yeast Anticancer Drug Screen. Data for the cln2 rad14 strain (AID 165);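 also: 0% = growth equal to vehicle treated cultures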; details: S. cerevisiae cln2 rad14 strain, at 50.0 µM, active compounds read high
# How it was run: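 Growth of compound-exposed yeast (cln2 rad14 genotype) measured and expressed as inhibition relative to vehicle.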
# [5] = NCI Yeast Anticancer Drug Screen. Data for the bub3 strain (AID 167); details: S. cerevisiae bub3 mutant strain, at 50.0 µM, active compounds read high
# How it was run: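 In this screen, a yeast mutant lacking normal mitotic checkpoint function is challenged with compound. Relative growth versus vehicle gives the inhibition value.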
# [6] = NCI Yeast Anticancer Drug Screen. Data for the mlh1 rad18 strain (AID 175); details: S. cerevisiae mlh1 rad18 strain growth inhibition; at 50.0 µM; active compounds read high
# How it was run: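 In this whole-cell yeast screen, a strain with altered DNA damage repair is challenged with compound, and its growth is measured against matched vehicle-treated controls.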
SMILES,growth inhibition [1],growth inhibition [2],growth inhibition [3],growth inhibition [4],growth inhibition [5],growth inhibition [6]
O=C1Nc2ccccc2/C1=N\[O-].O=C1Nc2ccccc2/C1=N\[O-].[Cu+2],-10.2%,-5.5%,-30.5%,-0.3%,-23.4%,-21.1%
COc1cc2c(c(OC)c1OC)CCC1(C)C(=O)NN=C21 (configuration not stated),-18.1%,11.1%,23.5%,-1.55%,13.7%,3.9%
O=c1[nH]c(NCc2ccc(Cl)cc2)nc2nc[nH]c12,0.85%,-3.85%,-19.5%,12.2%,-8.55%,-46.4%
CC(=O)N1CC(=O)N2C(=O)/C(=C/c3ccc(Cl)cc3)N=C12,2.3%,1.35%,11.9%,3.35%,9.45%,-42.4%
CCOC(=O)c1cn(CC)c2cc(-n3cccc3)c(F)cc2c1=O,46.6%,27.6%,48.1%,39.5%,27%,49.9%
O=C(Nc1ccc(F)c([N+](=O)[O-])c1)Nc1ccccc1C(F)(F)F,3.95%,29.6%,33.8%,-3.5%,31.3%,25.8%
O=C(/C=C\c1ccccc1)OCC(=O)c1ccc(-c2ccccc2)cc1,-20.1%,-2.3%,1.9%,-34.3%,1.1%,4.4%
CC1(C)OS(=O)(=O)C=C1Br,16.7%,-9.8%,-4.15%,-16%,-8.4%,-16.6%
Cc1ccc(S(=O)(=O)C(CC(=O)O)c2ccccc2)cc1 (configuration not stated),0.35%,0.15%,6.15%,4.15%,1.7%,4.2%
CCCCCCCCCCCCCCCC[N+]1(C)CCC[N+](C)(CCCCCCCCCCCCCCCC)CC1 (configuration not stated),-5.25%,-21%,-2.65%,-22.6%,-8.4%,-0.1%
CCOC(=O)/C=C/SCCC(=O)OC,37.3%,21.9%,7.9%,12.4%,15%,40.8%
O=c1[nH]nc(NC2Nc3ccccc3N2)c2ccccc12,17.3%,15.1%,9.15%,-19.2%,6.6%,13.4%
O=c1/c(=C/c2ccccc2[N+](=O)[O-])sc2nnc(-c3cccnc3)n12,11.7%,6.45%,12.8%,21.1%,11.8%,1.4%
COc1ccccc1CC/C(C)=N/NS(=O)(=O)c1ccc(C)cc1,10.8%,4.1%,6.35%,-24.1%,11.5%,6.5%
C=CC(CO)N(CC)CC (configuration not stated),9.55%,8.7%,7.25%,13.3%,1.8%,11.3%
O=C(O)/C=C/C(=O)Nc1ccccc1Cl,10.4%,29.6%,48.9%,0%,42.2%,21%
O=[N+]([O-])c1ccc(F)cc1C(F)(F)F,19.1%,-17.4%,32.4%,-10.2%,0.2%,43.5%
CCCCSCc1nc2nc(Cl)c(Cl)nc2[nH]1,-18.1%,-37.2%,-23.9%,1.15%,-44.8%,-9.25%
Cc1ccccc1Nc1n[nH]c(=O)n1-c1ccccc1C,4.05%,6.65%,1.75%,-12.5%,1.15%,2.9%

SMILES,growth inhibition [1],growth inhibition [2],growth inhibition [3],growth inhibition [4],growth inhibition [5],growth inhibition [6]
CCCCN(C)CCNc1cc(C)nc(Nc2nc3ccc(Cl)cc3[nH]2)n1,90% (active),96.2% (active),74.9% (active),96.6% (active),97.9% (active),96.2% (active)
CCOC(=O)/C=C1\NCCc2ccccc21,-6.85%,1.45%,8.5%,24%,4.8%,4.55%
Cc1ccc(N=c2oc3c(ccc4ccccc43)nc2Nc2ccc(C)cc2)cc1,-33.5%,-32.5%,-46.2%,-35.5%,-32.8%,-19%
C=CCNC(=S)/N=C/C(C(=O)Nc1ccc(Cl)cc1)=C(\C)O,-34.1%,-10.1%,-30.2%,6.6%,-16.8%,-12.8%
CC(=O)OC1CCC2(C)C(CCC3C2CCC2(C)C3CC3OC(CCC(C)CO)C(C)C32)C1 (configuration not stated),14.8%,8.55%,-0.45%,19.6%,-0.75%,10.1%
CC1(COC(=O)C2(C)CO2)CO1 (configuration not stated),28.2%,9.95%,-6.1%,4.7%,-25.2%,-78.2%
Nc1ccccc1SC1CC(=O)N(c2ccc(Oc3ccc(Cl)cc3)cc2)C1=O (configuration not stated),25.6%,12.2%,13.8%,-12.2%,-0.15%,2.55%
COc1ccc(CC(N)C(=O)N(C)C2C(CO)OC(n3cnc4c(N(C)C)ncnc43)C2O)cc1 (configuration not stated),5.3%,-10.8%,-8.7%,-25.7%,2.3%,-7.45%
Cc1nc(-c2ccccc2)ncc1C(O)CN(C)C (configuration not stated),-4.7%,-6.45%,5.35%,2.35%,-30.4%,-6.6%
Cc1ccc(C(C)[N+](=O)[O-])cc1 (configuration not stated),13.2%,18.1%,18.4%,-13.7%,0.45%,18.2%
CCOC(=O)C(=N\Nc1cc(C)cc(C)c1)/C(C)=N\NC(N)=S,25.1%,38.8%,20.1%,57.5%,58.5%,45.6%
COc1ccc(NC(=O)Nc2ccc(Cl)cc2C)cc1,-13.4%,-2.8%,-11.6%,-12.2%,-12.5%,-15.2%
CCOC(=O)C1=C(C)NC(=O)NC1c1ccc(N(C)C)cc1 (configuration not stated),22.8%,-4.05%,23.2%,21.6%,30.6%,29.1%
CCC(=O)c1c2c(cc3ccccc13)CCCC2,11.7%,-10.7%,7.3%,3.85%,38.2%,34%
COc1ccc(NC(=O)C(=O)Cc2nc3ccc(C(=O)c4ccccc4)cc3[nH]c2=O)c([N+](=O)[O-])c1,36%,2.65%,12.7%,19.1%,11.8%,22.6%
CC1(C)COC(C23C4C5C2C2C3C4C52I)=N1 (configuration not stated),25.9%,12.4%,11.2%,18.2%,26.6%,16.6%
CSc1cc(=O)n(C2OC(CO)C(O)C2O)c(=O)[nH]1 (configuration not stated),9.05%,-5.35%,17.6%,-14.9%,10.1%,25.7%
NS(=O)(=O)c1ccc(NC(=O)c2cccc3c(=O)c4ccccc4[nH]c23)cc1,-2.55%,-1.95%,-13.2%,14.8%,-6%,-14.1%
